# Bioassay records: PubChem, NMMLSC
# RGS8-Gao: human RGS8-Galphao interaction regulation. P09471. multiplexed bead flow cytometry, RGS8-Galphao binding; actives lie on both sides. response (percent of control binding), % at 10 µM. 220,000 tested, 0.34% active; in the data active = response below about 60% or above about 140%; inactive = in between;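 also: Galphao activated as the GDP aluminium fluoride complex binding bead-coupled RGS8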
# RGS16-Gao HTS: regulators of human RGS16-Galphao interaction. 220,000 tested, 0.38% active. bead-based flow cytometry RGS16-Galphao binding, fluorescence; actives lie on both sides. binding response (% of control), % at 10 µM; call rule not given here;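 also: Galphao activated by GDP with aluminum fluoride before binding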
# Target sequence (O15492 whole entry, looked up): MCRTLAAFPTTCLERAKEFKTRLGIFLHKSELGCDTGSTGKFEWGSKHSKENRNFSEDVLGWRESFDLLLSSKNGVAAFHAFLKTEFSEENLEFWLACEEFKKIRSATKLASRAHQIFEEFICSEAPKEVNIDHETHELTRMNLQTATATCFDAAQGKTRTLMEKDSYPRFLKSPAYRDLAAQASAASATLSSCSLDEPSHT
# Target sequence (P09471 whole entry, looked up): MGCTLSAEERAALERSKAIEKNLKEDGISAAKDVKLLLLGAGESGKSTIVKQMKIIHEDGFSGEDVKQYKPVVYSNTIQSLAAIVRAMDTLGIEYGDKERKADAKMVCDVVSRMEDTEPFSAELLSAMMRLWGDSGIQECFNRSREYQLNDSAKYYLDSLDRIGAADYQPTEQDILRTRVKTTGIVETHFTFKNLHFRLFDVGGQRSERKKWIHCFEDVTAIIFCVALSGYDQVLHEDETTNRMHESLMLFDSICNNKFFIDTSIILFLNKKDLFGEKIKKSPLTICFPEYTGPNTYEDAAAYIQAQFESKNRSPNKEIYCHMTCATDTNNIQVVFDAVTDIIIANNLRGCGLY
# GSH fluor: GSH bead compound fluorescence profile | 190,000 tested, 0.25% active | fluorescence (KMESF) at 10 µM | GSH beads flow cytometry, compound fluorescence 488/530 nm; stronger effect = higher value; in the data active = fluorescence above about 89;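 also: glutathione beads carrying GST-tagged Bcl family fusion proteins plus one bare bead set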
# RGS7-Gao: human RGS7-Galphao interaction regulation. P09471. Multiplexed bead flow cytometry, RGS7-Galphao binding; actives lie on both sides. binding response (% of control), % at 10 µM. 220,000 tested, 0.35% active; in the data active = binding response below about 49% or above about 150%; inconclusive = no clear call, values can overlap the other calls; inactive = in between;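 also: fluorescent Galphao held in activated GDP-AlF4 state binding bead-coupled RGS7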
# RGS4-Gao reg: human RGS4-Galphao interaction regulation; P09471; 220,000 tested, 0.33% active; AID 1415; Multiplexed bead flow cytometry, RGS4-Galphao binding; actives lie on both sides; binding response (% of control), % at 10 µM; in the data active = binding response below about 49% or above about 150%; inactive = in between;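 also: fluorescent Galphao activated with aluminum fluoride binding bead-coupled RGS4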
# Avidin bead fluor: avidin bead compound fluorescence profile; Avidin beads, compound fluorescence 488/530 nm, flow cytometry; stronger effect = higher value; fluorescence (KMESF) at 10 µM; 220,000 tested, 0.38% active; in the data active = fluorescence above about 47
# Hits are given with their value; - = inactive; ? = inconclusive; . = not tested or not shown; + = active, no number; [ ] = remark or other dose. In the library only some 1.2% were active in any assay of this set; here they are far more common.
SMILES,RGS8-Gao,RGS16-Gao HTS,GSH fluor,RGS7-Gao,RGS4-Gao reg,Avidin bead fluor
Cc1cccc(/C(N)=N/OC(=O)Cc2ccccc2)c1,-,-,-,-,-,-
Cc1nc2ccccn2c1-c1nnco1,-,-,-,-,-,47
NNC(=O)CN1CCN(c2ncc(C(F)(F)F)cc2Cl)CC1,-,-,-,-,-,-
CCOC(=O)c1ccc(NC(=O)c2ccc(CN3CCOCC3)cc2)cc1,-,-,-,-,-,-
O=C(OCCCCN1C(=O)c2ccccc2C1=O)c1ccc(S(=O)(=O)N2CCCC2)cc1,-,-,266,-,-,-
COc1cccc(C(=O)N2CCN(C(=O)Cc3ccccc3)CC2)c1,-,-,-,-,-,54
Nc1nc(-c2ccc3c(c2)CCCC3)cs1,-,-,263,-,-,-
COC(=O)c1cc(OC)c(OC)c(OC)c1N,-,-,259,-,-,-
CC(=O)Nc1ccc(S(=O)(=O)N2CCSC2c2ccc(Cl)cc2)cc1 (configuration not stated),-,-,265,-,-,-
CCC(Sc1ccc(C(=O)O)cc1)C(=O)O (configuration not stated),-,-,-,-,-,50
CCn1c(SCC(=O)C(C)(C)C)nnc1-c1cnccn1,-,-,95,-,-,-
N#C/C(=C/Nc1ccccc1)c1ccsc1,-,-,-,-,-,51
CCc1cc(=O)[nH]c(-n2[nH]c(-c3ccccc3)cc2=O)n1,-,-,-,-,-,-
O=S(=O)(N/N=C\c1cccnc1)c1ccccc1,-,-,352,-,-,-
CC(C)c1csc(CN2CCC(CO)(Cc3cccc(F)c3)CC2)n1,-,-,-,-,-,-
CC1=C(C#N)c2nc(N)c(C#N)c(C)c2/C1=C\c1ccc(OCC(=O)O)c(Cl)c1,-,-,.,?,-,-
CC(C)C12CN3CC(C(C)C)(CN(C1)C3c1ccccc1)C2O (configuration not stated),-,-,253,-,-,-
CC1=CCC(C(=O)O)C(C(=O)Nc2nc3ccc(S(C)(=O)=O)cc3s2)C1 (configuration not stated),-,-,92,-,-,-
Cc1cc(NC(=O)C2(c3ccccc3)CCCC2)no1,-,-,-,-,-,59
CC(C(=O)N1c2ccc(F)cc2CCC1C)N1C(=O)c2ccccc2C1=O (configuration not stated),-,-,-,-,-,48
COc1ccc(OCCN(C)Cc2ccccc2)cc1,-,-,-,-,-,-
COc1ccc(NC(=O)CCC(=O)OC(C(=O)c2ccccc2)c2ccccc2)cc1 (configuration not stated),-,-,-,-,-,55
COc1ccc(CN2CCN(CCc3ccccc3)C(CCO)C2)cc1Cn1cncn1 (configuration not stated),-,-,-,-,-,-
Cc1ccc(NC(CNS(=O)(=O)c2ccc(Cl)cc2)c2ccccc2)cc1 (configuration not stated),-,-,-,254.6[activator],215.3[activator],121
Cc1ccc(-c2nnc(N3CCOCC3)c3ccccc23)cc1S(=O)(=O)NCC1CCCO1 (configuration not stated),-,-,-,-,-,-
SMILES,RGS8-Gao,RGS16-Gao HTS,GSH fluor,RGS7-Gao,RGS4-Gao reg,Avidin bead fluor
CCN(CC)c1ccc2cc(-c3nc(-c4ccc(OC)cc4)cs3)c(=O)oc2c1,176.9[activator],922.6[activator],445,+[activator],808.3[activator],636
COc1ccc(/C=N/n2c(C)cc(C)c(C(N)=O)c2=O)cc1,-,-,255,-,-,-
CCN(CC)S(=O)(=O)c1cccc(NC(=O)COC(=O)c2cc(=O)c3ccccc3o2)c1,-,-,-,-,-,-
Cc1cc(C)nc(SCc2ccc(C(=O)N/N=C3\CCCC(=O)C3)cc2)n1,-,-,-,-,-,-
CCCn1c(CN2CCN(C)CC2)nc2ccccc21,13.0,13.9,-,16.4,22.9,-
O=C(COc1ccc(-c2nnco2)cc1)NC1CCCc2ccccc21 (configuration not stated),-,-,233,-,-,-
O=C1S/C(=C\c2ccc(N3CCOCC3)o2)C(=O)N1Cc1ccc(F)cc1,-,-,-,152.8[activator],164.8[activator],-
C/C(=N\NC(=O)CSc1nc2ccccc2s1)c1ccco1,-,-,408,-,-,-
COc1ccc(-n2c(=O)c3ccccc3n(Cc3ccc(F)cc3)c2=O)cc1OC,-,-,-,-,-,104
O=C(O)c1cn(Cc2ccccc2Cl)c2ccc(S(=O)(=O)N3CCOCC3)cc2c1=O,-,-,-,-,-,-
COc1ccc(N(CC(=O)Nc2ccccc2C(N)=O)S(=O)(=O)c2ccc(C)c([N+](=O)[O-])c2)cc1,-,-,-,-,-,-
CC(=O)c1c(C)[nH]c(C(=O)NCc2ccco2)c1C,-,-,-,-,-,-
CCOc1cc(/C=N/O)ccc1OCc1ccc([N+](=O)[O-])cc1,-,-,-,-,-,-
O=C(NC1CCCCC1)C(c1ccco1)N(C(=O)c1csnn1)C1CCCC1 (configuration not stated),28,-,-,29,36,-
C/C(O)=c1/ccc2cccc3nc(C)nc1c23,-,-,-,-,-,48
Cc1cc(C)cc(NC(=S)N2CCC(NC(=O)c3ccccc3C)CC2)c1,-,-,-,-,-,-
CC1NC(=O)NC1CCCCC(=O)O (configuration not stated),-,-,243,-,-,-
N#CC1=C(N)Oc2c(ccc3cccnc23)C1c1ccccc1 (configuration not stated),-,-,.,?,-,-
Cc1cccc(-n2nnnc2SCC(=O)c2cc(C)n(CC3CCCO3)c2C)c1 (configuration not stated),-,-,263,-,-,-
CC(C)NC(=O)COc1ccc(S(=O)(=O)N(C)Cc2ccccc2)cc1,-,-,.,?,-,-
COc1ccc(OC)c(-c2csc(NC(=O)c3ccc4c(c3)OCO4)n2)c1,-,-,-,?,-,-
COc1ccccc1N1CCN(CCc2n[nH]c(=S)n2-c2ccccc2)CC1,-,-,-,-,-,-
CCn1c(-c2ccc(F)cc2)cnc1SCC(=O)N1CCCCC1C (configuration not stated),-,-,-,-,-,-
O=C1Nc2ncccc2OC1CCCl (configuration not stated),-,-,258,-,-,-
CSCC[C@H](NC(=O)Nc1cccc(Br)c1)C(=O)O,-,-,.,?,-,-
Cc1cccc(Nc2nc(-c3c(C)nc4ccccn34)cs2)c1,-,-,-,-,-,-
COCCNC(=S)N/N=C(\C)c1cccc([N+](=O)[O-])c1,-,-,-,-,-,-
COc1cc2[nH]c(=O)n(CCCCCC(=O)NCCc3c[nH]c4ccccc34)c(=O)c2cc1OC,-,-,-,-,-,49
COc1ccc(Cl)cc1N1C(=O)CC(N2CCc3ccccc32)C1=O (configuration not stated),-,-,264,-,-,-
